# Screening data (PubChem BioAssay)
# This is one part of a sample in which hits are shown more often than they occur.
# Tgondii IFNg: blocks Toxoplasma gondii growth in the presence of IFN-gamma. activity change, negative = inhibition, % (no concentration beside the values). Toxoplasma gondii growth in IFN-gamma-treated host cells; hits give low values. 69,000 tested, 3.8% active; in the data active = activity change below about -70%, passing the limit was not always enough;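 note: host cells are HeLa cells infected with Toxoplasma gondii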
# Hits are given with their value; - = inactive.
SMILES,Tgondii IFNg
Cc1ccc2nc(-c3ccccn3)cc(C(=O)Nc3n[nH]c4nc(C)ccc34)c2c1,-99
Clc1ccc(-c2nc(N3CCOCC3)ncc2-c2ncc[nH]2)cc1,-
COc1ccccc1N1CCN(C(=S)c2ccccc2OC(F)(F)F)CC1,-
Cc1nnc(-c2cccc(NS(=O)(=O)NCc3ccccc3)c2)s1,-
COc1cccc(-c2ccc3c(c2)O[C@@H](CN(C)Cc2cccnc2)[C@@H](C)CN([C@@H](C)CO)S3(=O)=O)c1,-
COCCC(=O)N1Cc2nccn2CC(COCc2cccnc2)C1 (stereo not given),-
CCOc1ccc(-c2nc(Cn3cnc4nc5c(cc4c3=O)CCCC5)c(C)o2)cc1,-
CCn1c(CN2CCCC(n3c(=O)oc4ccc(Cl)cc43)C2)nc2ccccc21 (stereo not given),-87
O=C1C2C3C=CC(O3)C2C(=O)N1OCc1c(F)cccc1Cl (stereo not given),-
Cn1cnnc1C1CCN(c2nc(-c3cccnc3)nc3c2cnn3C)CC1,-
N=C(N=C(N)N)N1CCOCC1,-
COC(=O)C1=C(C)NC(C)=C(C(=O)NCCCN2CCC(c3ccccc3)(c3ccccc3)CC2)C1c1ccc([N+](=O)[O-])cc1 (stereo not given),-76
Cc1ccc(OCc2nc(-c3cccs3)no2)cc1C,-
Cc1ccc(CN2CCc3ccc(=O)[nH]c3CC2)cc1,-
Cc1cc(C)n(Cc2cccc(C(=O)N(C)Cc3c(C)nn(C)c3C)c2)n1,-
COc1cc(-c2ncn(/C=C\C(=O)OC(C)C)n2)cc(C(F)(F)F)c1,-85
O=C(C1CCCN(C2CCN(CCCc3ccccc3)CC2)C1)N1CCCC1 (stereo not given),-
CCOc1cc(CNC(=O)c2nc(N3CCOCC3)c3ccccc3n2)ccc1OC,-
CO[C@@H]1CN(C)C(=O)c2cc(NC(=O)c3cccc(F)c3)ccc2OC[C@@H](C)N(C)C[C@H]1C,-
Cc1nc2nnc3ccc(C(=O)N(C)Cc4ccccn4)cc3c2n1Cc1ccccc1,-109
CCc1nn(C)c(C(=O)NCCNc2nc(-c3ccc(OC)cc3)cc3ncccc23)c1C,-
COCC1CN(Cc2c(C)noc2C)Cc2ncn(CC3CC3)c21 (stereo not given),-
COc1c(C)cnc(CN(C)C(=O)c2cn[nH]n2)c1C,-
O=C(c1ccc(F)c(F)c1Nc1ccc(I)cc1F)N1CC(O)([C@@H]2CCCCN2)C1,-
CCOc1cc(C(F)(F)F)c(C(=O)N(CC)c2ccc(Cl)cc2)cn1,-
SMILES,Tgondii IFNg
NC(N)=NCCNS(=O)(=O)c1cccc2cnccc12,-
O=C(c1ccc(Cl)cc1)C1CCCN(C(=O)C#Cc2ccccc2)C1 (stereo not given),-
COc1cccc(-c2nc3c(s2)CN(S(=O)(=O)c2ccccc2C)CC3)c1,-107
COc1cccc(CNC(=O)c2nc(Nc3ccc(F)cc3)c3ccccc3n2)c1,-
Cc1ncc2c(c1-c1noc(C(C)Oc3cccc(Cl)c3)n1)CCNC2 (stereo not given),-
Cc1ccc(Cl)cc1NC(=O)C(=O)NCCc1csc(-c2cccc(F)c2)n1,-
C=CCN(Cc1ccccc1OC)C(C)=O,-
COc1cc(CN(C)Cc2cccc3ncccc23)cc(F)c1O,-
Cc1nn(Cc2nc(-c3ccc(NC(=O)c4ccc(C#N)cc4)cc3)oc2C)c(C)c1C,-
O=C(NCCc1c[nH]c2ccc(Cl)cc12)c1sc2ncccc2c1-n1cccc1,-
CCN1C[C@@H]2C3(CCN(C(=O)c4cscn4)CC3)CC[C@@]2(C(=O)NC)C1,-
COc1cc(C(=O)N2CCC3(CC2)NC(=O)c2ccc(Cl)cc2N3)cc(OC)c1OC,-
Cc1ccc(N2CCC3(CC2)CN(CCO)Cc2ccccc23)nn1,-
CS(=O)(=O)N1CCCC2(COCCN(c3cnccn3)C2)C1 (stereo not given),-
CC(C)N1CC2(CCOCC2)c2cc(NC(=O)c3ccco3)ccc21,-
Cc1ccc(OC(=O)c2c(-c3ccccc3)nnc3ccccc23)cc1,-106
COCC(=O)N1CC[C@@H]2CO[C@H](CN3CCN(C)CC3)[C@@H]2C1,-
Cc1nc(N)sc1-c1ccnc(Nc2ccc(N3CCOCC3)cc2)n1,-79
Cc1cccc(-c2nnc(-c3nc(NCCc4cnc[nH]4)c4ccccc4n3)o2)c1,-
CCOc1ccccc1C(=O)NCCc1csc(-c2cccc(F)c2)n1,-90.8
COc1ccccc1OCC(=O)NCCc1csc(-c2cccc(F)c2)n1,-
Cc1cnn(Cc2nc(-c3ccc(NC(=O)c4ccc(Cl)s4)cc3)oc2C)c1,-
CN(C)C(=O)c1ccc(S(=O)(=O)c2ccc(NC(=O)C(C)(O)C(F)(F)F)c(Cl)c2)cc1 (stereo not given),-
CCCCC(=O)OCC(=O)[C@]1(O)Cc2c(O)c3c(c(O)c2[C@@H](O[C@H]2C[C@H](NC(=O)C(F)(F)F)[C@H](O)[C@H](C)O2)C1)C(=O)c1c(OC)cccc1C3=O,-73.1
Cc1cc(C)n(CC2(CNC(=O)c3ccc(=O)n(C)c3)CC2)n1,-
SMILES,Tgondii IFNg
Cc1ccc(-c2cnc3ccccc3n2)cc1NC(=O)c1ccc(Br)o1,-
CCN1c2cc(C)ccc2-n2cccc2C12CCN(S(=O)(=O)Cc1ccccc1)CC2,-
O=C(Cn1c(SCC(=O)N2CCc3ccccc3C2)nc2ccccc21)NC1CCCC1,-
COc1ccc(CNC(=O)Cn2ncc3c(N4CCN(C)CC4)ncnc32)cc1,-
CN(C)CCNC(=O)c1cc(-c2cnc(NCc3ccccc3)nc2)cn1C,-
CCCCCCCCc1ccc(-c2ccc(C(=O)O)cc2)cc1,-
Fc1cccc(CN(Cc2cncn2Cc2ccccc2)CC2CCCO2)c1 (stereo not given),-93
O=C(O)c1ccc(-c2c[nH]c3ncc(-c4ccccc4)cc23)cc1C1CCCC1,-85
COC(=O)[C@@H]1C[C@@H](O)CN1C(=O)CN1CCOc2ccccc2C1,-
O=C(O)c1ccccc1C1CCN(C(=O)Cc2c[nH]c3ccccc23)C1 (stereo not given),-
O=C(c1ccccc1)N1CC[C@@H]2Oc3ccccc3S(=O)(=O)N(CC3CC3)[C@@H]2CC1,-
CCn1c(C2CCNCC2)nn(CCc2cccc3ccccc23)c1=O,-
O=S1(=O)c2ccccc2O[C@H]2CCN(Cc3ccc(Cl)cc3)CC[C@H]2N1CC1CC1,-89
CO[C@@H]1CN(C)C(=O)c2cc(NC(=O)c3cccc(F)c3)ccc2OC[C@@H](C)N(C)C[C@@H]1C,-75
Cc1ccc(CNC(=O)N2CCC3(CC2)NC(=O)c2ccc(F)cc2N3C)cc1,-
Cc1ccccc1NC(=O)N1CC2CC(C(=O)N(C)C)C(C1)O2 (stereo not given),-
CC(=O)Nc1ccc(C(=O)N(c2ccc(C)c(C)c2)C2(C(=O)NCc3ccccc3)CCN(C(C)=O)CC2)cc1,-
